PLK1 PBD inh = inhibitors of human PLK1 polo-box domain binding; Plk1 PBD binding of FITC phosphopeptide, fluorescence polarization; Potency, µM, for inactives: max response, negative = inhibition, hits mostly inhibitors; 360,000 compounds, 2.8% hits; AID 720504; further: series mostly up to about 57 µM; on the % scale 0 is the no-effect control and ±100 the full control effect; nearly all actives have a fitted effect of over 65% in size
ALOX12 inh = ALOX12 (human) lipoxygenase inhibition. P18054. purified 12hLO, xylenol orange hydroperoxide absorbance. Potency, µM (titrated, usually from 108 µM), for the others: top-dose activity change, negative = inhibition, usual class: inhibitors. 580,000 compounds, 1.1% hits; further: on the % scale 0 is the no-effect control and ±100 the full control effect
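Purified human 12hLO (150 nM final) in 25 mM Hepes, 0.01% Triton X-100, pH 7.0 was preincubated 15 min at room temperature with compound. Then 40 uM arachidonic acid was added, 30 min. Hydroperoxide was read by Fe-XO absorbance ratio 573/405 nm.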
KAT2A inh = GCN5L2 (KAT2A) acetyltransferase inhibition | Q92830 | GCN5L2 HAT assay, ThioGlo1 CoA-SH fluorescence | Potency, µM (top dose mostly 58.9 µM), for inactives: at the top dose activity change, negative = inhibition, actives largely listed as inhibitors | 390,000 compounds, 0.21% hits | AID 504327; further: on the % scale 0 is the no-effect control and ±100 the full control effect
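Compounds, pin-transferred from DMSO stocks, meet 20nM GCN5L2 for 15 min before the reaction begins with H3(1-25) peptide (75uM) and acetyl-CoA (70uM). Thiol-reactive ThioGlo1 reports CoA release over 20 min at room temperature.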
VDR inhibitor = inhibitors of human vitamin D receptor; VDR-SRC2-3 peptide fluorescence polarization, 2 h; Potency, µM, for the others: max response, negative = inhibition, usual class: inhibitors; 400,000 compounds, 0.93% hits; AID 504847; further: on the % scale 0 is the no-effect control and ±100 the full control effect
Target sequence (P11473 whole entry, looked up): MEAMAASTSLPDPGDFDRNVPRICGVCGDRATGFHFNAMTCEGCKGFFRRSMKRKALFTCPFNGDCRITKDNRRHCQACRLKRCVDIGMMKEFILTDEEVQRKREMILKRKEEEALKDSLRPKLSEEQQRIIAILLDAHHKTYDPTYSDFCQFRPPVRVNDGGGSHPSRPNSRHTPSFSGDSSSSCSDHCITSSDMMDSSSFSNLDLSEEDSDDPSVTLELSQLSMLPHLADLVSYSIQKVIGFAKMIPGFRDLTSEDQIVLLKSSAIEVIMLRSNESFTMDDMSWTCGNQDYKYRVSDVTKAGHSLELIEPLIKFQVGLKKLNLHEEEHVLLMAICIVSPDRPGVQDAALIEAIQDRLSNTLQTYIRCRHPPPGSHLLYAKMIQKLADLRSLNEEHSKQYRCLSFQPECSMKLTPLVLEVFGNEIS
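Compounds are added to VDR with labelled SRC2-3 coactivator peptide and held 2 h at room temperature. Inhibition of the VDR–peptide interaction is then read as a change in fluorescence polarization.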
VDR confirm = confirmation of human vitamin D receptor inhibitors. Potency, µM, actives largely listed as inhibitors. shares compounds with VDR inhibitor. VDR-coactivator inhibition assay, qHTS confirmation. 840 compounds, 89% hits
VDR FP = blocks human VDR-coactivator binding in fluorescein assay; AID 602200; VDR-coactivator binding, fluorescein fluorescence polarization; 840 compounds, 48% hits; Potency, µM (doses to about 57.1 µM), for the others: top-dose activity change, negative = inhibition, actives largely listed as inhibitors; shares compounds with VDR inhibitor
VDR bla = inhibits human VDR in beta-lactamase reporter cells; shares compounds with VDR inhibitor; VDR beta-lactamase reporter cells, FRET ratio; cells co-treated with VDR agonist LG190178; Potency, µM (top dose mostly 46.1 µM), for inactives: at the top dose activity change, negative = inhibition, most hits filed as inhibitors; 840 compounds, 23% hits; AID 602202; further: on the % scale 0 is the no-effect control and ±100 the full control effect
VDR viability = cell toxicity, VDR inhibitor hit counter-screen | shares compounds with VDR inhibitor | cytotoxicity counter-screen, cell viability, qHTS | Potency, µM (series often up to 48.3 µM), for inactives: at the top dose activity change, negative = cytotoxicity, hits mostly cytotoxic | 840 compounds, 18% hits | AID 602204;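 further: plate controls were DMSO for no effect and high-concentration cycloheximide for full effect; nearly all actives have a fitted effect of over 75% in size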
* hit, by the source's call; i = inactive; u = inconclusive; x = no result shown; [ ] = remark or other dose. Hits are enriched below; roughly 3% of the tested compounds scored in any of these assays. The call rests on the fitted dose curve; in most records, active means well fitted curve in the direction sought with a large enough effect; inconclusive means small, poorly fitted or top-dose-only effect, or another doubt; inactive means no such curve, though single readings can be large; an effect the other way counts as inactive or inconclusive. Potency means the concentration at half of the fitted maximal effect.

SMILES	PLK1 PBD inh	ALOX12 inh	KAT2A inh	VDR inhibitor	VDR confirm	VDR FP	VDR bla	VDR viability
CN1C(=O)/C(=C2\SC(=S)N(CC3CCCO3)C2=O)c2ccccc21 (stereo not given)	x	x	0%	x	x	x	x	x
CC(C)c1nnc(NC(=O)c2nc(S(=O)(=O)Cc3ccc(F)cc3)ncc2Cl)s1	-22%	-3%	-4%	10µM*	7.5*	3.5µM*	16µM*	10µM*
O=C(CN1CCN(c2ccc([N+](=O)[O-])c3cnccc23)CC1)Nc1cccc(F)c1	x	3%	x	x	x	x	x	x
CC(=O)c1ccc(N2CCN(C(=O)Cn3cnc(S(=O)(=O)N4CCOCC4)c3)CC2)cc1	x	-8%	x	x	x	x	x	x
CSc1nnc(NC(=O)c2nc(S(=O)(=O)Cc3cccc(C)c3)ncc2Cl)s1	u	-4%	2%	14µM*	4.2*	u	5.8µM*	16µM*
Cc1ccc(CSC2=CS(=O)(=O)c3ccccc3N2)cc1	-9%	25%	-19%	4%	x	x	x	x
N#C/C(=C\c1ccccc1OC(=O)c1cccc2ccccc12)C(=O)Nc1ccccc1C(F)(F)F	x	-6%	x	x	x	x	x	x
COc1ccc(C(C2C(=O)CC(C)(C)CC2=O)C2C(=O)CC(C)(C)CC2=O)cc1COCC(F)(F)F	6.7µM*	-11%	-1%	20µM*	6*	u	26%	11%
N#Cc1c(Nc2ccc(Cl)cc2)s[nH]c1=O	u	u	-4%	10µM*	7.5*	u	2%	-14%
O=C(c1ccccc1)C(CCC(CN1CCOCC1)C(=O)c1ccccc1)CN1CCOCC1 (stereo not given)	-7%	u	-1%	u	u	u	21µM*	29%
O=C(NC1CCCC1)c1ccc2nc(-c3ccco3)c(-c3ccco3)nc2c1	8.4µM*	x	-20%	u	10*	3.2µM*	-1%	12%
COc1ccc(-c2c(C(F)(F)F)oc3cc(OC(=O)C(C)C)ccc3c2=O)cc1OC	x	-61%	x	x	x	x	x	x
CCS(=O)(=O)c1ccc2oc(Nc3ccc(C(C)C)cc3)nc2c1	2.7µM*	7.1µM*	-2%[0.501 µM]	40µM*	8.4*	4µM*	-11%	21%
Clc1ccc(C[n+]2csc3ccccc32)cc1	27µM*	u	-2%	50µM*	15*	u	19%	4%
[O-]/[N+](=C/c1ccc(F)cc1)c1ccc(Cl)cc1	u	x	1%	32µM*	24*	u	-13%	6%
CC(=O)NNC(=S)Nc1ccc(F)cc1F	x	33%	x	x	x	x	x	x
COc1cc(F)ccc1-c1ccc(=O)n(Cc2c(F)cccc2Cl)n1	x	-19%	x	x	x	x	x	x
Cc1cccc(/C=C/C(=O)c2ccc([N+](=O)[O-])o2)c1	u	u	u	8.9µM*	1.1*	1.3µM*	5.2µM*	u
CCOC(=O)/C(=C\c1ccc(OC(F)F)cc1)C1=Nn2c(nnc2-c2ccc(Cl)cc2)SC1	u	x	-12%	16µM*	6*	u	16µM*	13µM*
Cc1ccccc1NC(=O)C1=C(Cl)CCCC1	x	-5%	x	x	x	x	x	x
C/C(=N\NC(=O)C1CC1)c1ccc(OC(F)F)cc1OC(F)F	-2%	5%	-3%	11%	x	x	x	x
Cc1ccc(SC2=NS(=O)(=O)c3ccccc32)c(C)c1	x	x	x	35µM*	7.1*	8.9µM*	u	21µM*
CC1=NNC(=O)/C1=C\c1cn(-c2ccccc2)nc1-c1cccs1	2.7µM*	u	-7%	10µM*	3.8*	u	16µM*	9.2µM*
O=C(CC1C=CCC1)N(Cc1ccncc1)C1CC1 (stereo not given)	x	1%	x	x	x	x	x	x
CCN(CC)C(=O)CSc1nc2c(sc(=S)n2-c2ccccc2)c(=O)n1-c1ccccc1OC	1%	0%	-7%	7%	x	x	x	x
O=C(CCC[C@@H]1[C@H]2CCCN3CCC[C@@H](CN1C(=O)c1ccsc1)[C@@H]23)NCC1CC1	x	32%	x	x	x	x	x	x
